# In PubChem BioAssay (NCATS):
# Records with an inconclusive call do not appear. Where a call stands in place of a potency, no number is given. Active and inactive are the calls of the source. Unless noted, calls follow the shape of the dose curve; as a rule, active = well fitted curve in the direction sought with a large enough effect; inconclusive = small, poorly fitted or top-dose-only effect, or another doubt; inactive = no such curve, though single readings can be large; an effect the other way counts as inactive or inconclusive.
# How the values were obtained:
# [1] = Primary qHTS for small molecule stabilizers of the endoplasmic reticulum resident proteome: Secreted ER Calcium Modulated Protein (SERCaMP) assay (AID 1508630)
# In short: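 The SH-SY5Y reporter protocol was run at 3 concentrations up to 38.3 uM (primary) or 11 concentrations (follow-up): 16 h compound, 100 nM thapsigargin for 4 h, then extracellular luciferase luminescence.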
# [2] = molecular target: Lysosomal acid glucosylceramidase (Homo sapiens) (UniProt P04062); test: Glucocerebrosidase-p2 (AID 348; in the data active = potency below about 10 µM; also: potency is read from the fitted curve at half-maximal effect); conditions: purified GBA, blue fluorogenic substrate, 40 min
# Sequence of Lysosomal acid glucosylceramidase (Homo sapiens) (P04062 whole entry, looked up): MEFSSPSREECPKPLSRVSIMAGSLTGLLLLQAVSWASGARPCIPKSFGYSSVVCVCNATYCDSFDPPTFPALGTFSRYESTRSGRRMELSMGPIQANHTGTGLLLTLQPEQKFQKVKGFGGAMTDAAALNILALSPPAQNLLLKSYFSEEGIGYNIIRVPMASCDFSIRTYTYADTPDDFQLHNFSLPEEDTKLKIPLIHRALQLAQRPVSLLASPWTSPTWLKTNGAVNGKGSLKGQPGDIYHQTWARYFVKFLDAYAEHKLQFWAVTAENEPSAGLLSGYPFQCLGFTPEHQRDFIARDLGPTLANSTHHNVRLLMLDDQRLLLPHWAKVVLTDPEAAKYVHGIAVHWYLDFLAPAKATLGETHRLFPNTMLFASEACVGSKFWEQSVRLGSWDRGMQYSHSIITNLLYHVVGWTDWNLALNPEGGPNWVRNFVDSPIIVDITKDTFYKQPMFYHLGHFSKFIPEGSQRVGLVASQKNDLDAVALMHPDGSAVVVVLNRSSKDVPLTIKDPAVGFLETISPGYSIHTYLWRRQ
# In short: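 Normal human glucocerebrosidase (0.2 nM) with blue fluorogenic substrate (80 uM final) in citrate/phosphate pH 5.9 with 10mM sodium taurocholate, 0.01% tween-20; 40 min RT, NaOH/glycine stop; fluorescence Ex 365/Em 440; AC50 from a titration from 0.6 nM upwards.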
# [3] = NFAT Signaling Pathway (AID 444; active = well fitted curve in either direction with a large enough effect, not every such curve was filed as active;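 also: carbachol stimulus at about its EC50 of 1 µM final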); conditions: Jurkat NFAT-bla M1, carbachol, beta-lactamase ratio, 5 h; at 7.69 µM (top of the series) unless noted
# In short: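 Read-out: CCF4 FRET ratio (460 nm/530 nm) after 1 h RT dye loading, used for %activity and AC50 from titration series. Cells: Jurkat NFAT-β-lactamase/M1 line, treated with compound plus 1 uM carbachol for 5 h, 37 °C.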
# [4] = molecular target: Glucocorticoid receptor (Homo sapiens) (UniProt P04150); test: GR-GFP Redistribution (AID 450;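 active = compounds whose dose series gives a full or clear partial fitted curve of increased nuclear translocation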; also: potency is read from the fitted curve at half-maximal effect); conditions: U2OS GR-GFP nuclear translocation, laser cytometry, 2 h
# Sequence of Glucocorticoid receptor (Homo sapiens) (P04150 whole entry, looked up, the tested form may be a part): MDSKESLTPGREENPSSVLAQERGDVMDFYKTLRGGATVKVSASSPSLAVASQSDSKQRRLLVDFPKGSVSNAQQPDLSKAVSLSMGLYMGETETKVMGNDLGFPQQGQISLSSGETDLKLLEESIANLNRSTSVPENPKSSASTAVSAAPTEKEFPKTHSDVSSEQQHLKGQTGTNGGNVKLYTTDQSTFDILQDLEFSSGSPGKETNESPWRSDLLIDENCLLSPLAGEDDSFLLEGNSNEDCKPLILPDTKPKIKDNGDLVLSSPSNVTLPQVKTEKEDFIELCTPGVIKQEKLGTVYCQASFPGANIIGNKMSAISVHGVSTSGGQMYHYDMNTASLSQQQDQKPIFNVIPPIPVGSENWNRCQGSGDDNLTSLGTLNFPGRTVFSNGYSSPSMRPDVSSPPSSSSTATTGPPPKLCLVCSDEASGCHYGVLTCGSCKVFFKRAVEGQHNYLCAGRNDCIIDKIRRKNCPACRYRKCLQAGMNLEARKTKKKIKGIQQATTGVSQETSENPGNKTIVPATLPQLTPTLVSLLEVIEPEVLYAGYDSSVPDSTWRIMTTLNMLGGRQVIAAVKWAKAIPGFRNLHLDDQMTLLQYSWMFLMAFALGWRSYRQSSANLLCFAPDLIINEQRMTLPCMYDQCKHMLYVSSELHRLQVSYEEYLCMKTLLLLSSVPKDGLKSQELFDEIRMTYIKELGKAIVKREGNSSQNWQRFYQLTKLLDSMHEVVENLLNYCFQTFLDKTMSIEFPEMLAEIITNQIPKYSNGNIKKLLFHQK
# [5] = molecular target: Glucocorticoid receptor (Homo sapiens) (UniProt P04150); test: GR-EFC Redistribution (AID 451; calls by dose curve; also: potency is read from the fitted curve at half-maximal effect); conditions: CHO-K1 GR-EFC translocation, beta-gal luminescence, 2 h
# In short: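 Translocation of GR-ED fusion to nuclear EA restores b-gal, read by luminescence after 1 h room-temperature detection. Engineered CHO-K1 biosensor cells, 1,000/well, exposed 2 h at 37 C to titrations up to 46 uM final.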
# [6] = molecular target: Mitogen-activated protein kinase 10 (Mus musculus) (UniProt Q61831); test: JNK3 AlphaScreen Assay (AID 530; active = well fitted curve in either direction with a large enough effect, not every such curve was filed as active;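 also: kinase came from lysate of stimulated human HepG2 cells; signal reports phosphorylation of biotinylated GST-cJun 1-79 at Ser73 with 10 µM ATP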)
# In short: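 Kinase buffer: 20 mM Tris-HCl pH 7.6, 10 mM MgCl2, 1 mM DTT, 0.1 mM Na3VO4, 0.01% Tween-20; ATP 10 uM. Substrate biotin-GST-cJun(1-79), enzyme from activated HepG2 lysates. Detection by Ser73 phospho-antibody AlphaScreen.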
# [7] = molecular target: 3',5'-cyclic-AMP phosphodiesterase 4B (Homo sapiens) (UniProt Q07343); test: qHTS Assay for Inhibitors of PDE-IV (AID 607; active = well fitted activation curve with a large enough effect in the main read-out, with a control signal flat, not every such curve was filed as active)
# Sequence of 3',5'-cyclic-AMP phosphodiesterase 4B (Homo sapiens) (Q07343 whole entry, looked up): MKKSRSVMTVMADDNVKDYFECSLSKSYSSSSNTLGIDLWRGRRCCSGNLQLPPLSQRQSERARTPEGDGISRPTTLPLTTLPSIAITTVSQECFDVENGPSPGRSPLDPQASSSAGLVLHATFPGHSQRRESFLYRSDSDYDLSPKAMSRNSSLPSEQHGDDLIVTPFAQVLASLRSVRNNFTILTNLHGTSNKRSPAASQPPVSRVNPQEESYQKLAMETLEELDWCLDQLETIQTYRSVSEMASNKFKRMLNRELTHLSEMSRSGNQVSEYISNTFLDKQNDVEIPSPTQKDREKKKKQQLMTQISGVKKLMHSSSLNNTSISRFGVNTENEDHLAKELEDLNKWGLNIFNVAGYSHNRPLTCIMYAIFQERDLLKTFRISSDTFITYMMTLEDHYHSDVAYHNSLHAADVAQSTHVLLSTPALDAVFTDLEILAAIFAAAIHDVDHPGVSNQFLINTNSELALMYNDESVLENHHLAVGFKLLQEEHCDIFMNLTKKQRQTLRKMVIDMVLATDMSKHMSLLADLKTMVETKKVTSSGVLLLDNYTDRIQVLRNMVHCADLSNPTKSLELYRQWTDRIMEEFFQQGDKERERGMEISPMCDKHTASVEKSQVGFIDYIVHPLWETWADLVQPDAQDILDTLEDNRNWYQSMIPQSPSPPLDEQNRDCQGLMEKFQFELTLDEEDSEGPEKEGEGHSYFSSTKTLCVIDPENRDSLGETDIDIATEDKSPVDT
# In short: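 ACTOne HEK293 cells carry a modified cAMP-gated CNG channel and express endogenous PDE4; plated 1000 cells/well, compounds up to 22.9 uM final. Membrane-potential dye fluorescence (ex 535/em 590) was read; parental cells received 10 uM forskolin + 100 uM RO 20-1724.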
# [8] = qHTS Assay for Lipid Storage Modulators (AID 1519; calls by dose curve); conditions: Drosophila S3 cells, BODIPY lipid droplet/cell ratio, laser cytometry, cells loaded with oleic acid
# In short: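 Cells seeded at 5,000 per well were treated with compounds over a concentration series and loaded with oleic acid (400 uM, as added). Lipid droplet fluorescence (488 nm excitation, 500-530 nm channel) was read by laser-scanning cytometry and normalized to 20 uM Triacsin C.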
# [9] = molecular target: Dual specificity protein kinase CLK4 (Homo sapiens) (UniProt Q9HAZ1); test: qHTS Assay for Inhibitors of CDC-like Kinase 4 (Kinase-Glo Assay) (AID 1770); also: nearly all actives have a fitted effect of over 65% in size
# Sequence of Dual specificity protein kinase CLK4 (Homo sapiens) (Q9HAZ1 whole entry, looked up): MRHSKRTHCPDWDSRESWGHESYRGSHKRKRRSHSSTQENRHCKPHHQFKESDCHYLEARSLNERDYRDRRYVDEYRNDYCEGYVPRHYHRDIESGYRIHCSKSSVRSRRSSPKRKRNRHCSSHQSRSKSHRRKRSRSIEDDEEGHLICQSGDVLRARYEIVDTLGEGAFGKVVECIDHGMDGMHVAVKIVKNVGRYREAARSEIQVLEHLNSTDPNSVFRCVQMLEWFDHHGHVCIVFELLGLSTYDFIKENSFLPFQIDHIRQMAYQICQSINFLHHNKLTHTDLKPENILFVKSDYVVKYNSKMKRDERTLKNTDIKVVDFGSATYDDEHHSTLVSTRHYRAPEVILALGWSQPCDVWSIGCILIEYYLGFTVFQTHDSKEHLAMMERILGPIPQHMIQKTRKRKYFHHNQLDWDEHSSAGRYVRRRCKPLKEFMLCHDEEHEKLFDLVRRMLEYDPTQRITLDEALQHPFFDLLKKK
# In short: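 Recombinant human Clk4 (25 nM) phosphorylated RS repeat peptide (100 uM) with 1 uM ATP in Tris pH 7.5/MgCl2/EGTA/DTT/Triton buffer for 4.5 h at room temperature. Residual ATP was quantified by Kinase-Glo luciferase luminescence.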
# [10] = molecular target: Dual specificity protein kinase CLK4 (Homo sapiens) (UniProt Q9HAZ1); test: qHTS Assay for Inhibitors of CDC-like Kinase 4 (ADP-Glo Assay) (AID 1771); also: nearly all actives have a fitted effect of over 70% in size
# In short: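 25 nM Clk4, 100 uM RS peptide, 1 uM ATP (final); 2 mM MgCl2, 0.5 mM EGTA, 2.5 mM DTT, 0.01% Triton X-100; 1 hr RT. ADP-Glo readout: ATP depletion 45 min, conversion/luciferase 30 min, luminescence.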
# [11] = molecular target: Dual specificity protein kinase CLK4 (Homo sapiens) (UniProt Q9HAZ1); test: qHTS Assay for Inhibitors of CDC-like Kinase 4 (ADP-FP Assay) (AID 1795); also: nearly all actives have a fitted effect of over 60% in size
# In short: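 Recombinant human Clk4 (6.25 nM) phosphorylated RS repeat peptide (100 uM) with 1 uM ATP in Tris pH 7.5/MgCl2/EGTA/DTT/Triton buffer for one hour. ADP was quantified by Transcreener competitive fluorescence polarization against an ADP calibration curve.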
# [12] = molecular target: Ubiquitin carboxyl-terminal hydrolase 1 (Homo sapiens) (UniProt O94782); test: Inhibitors of USP1/UAF1: Pilot qHTS (AID 504865);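 also: rhodamine fluorescence freed from ubiquitin-rhodamine substrate followed over time; top concentration of the series differs between compounds; nearly all actives have a fitted effect of over 35% in size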
# Sequence of Ubiquitin carboxyl-terminal hydrolase 1 (Homo sapiens) (O94782 whole entry, looked up): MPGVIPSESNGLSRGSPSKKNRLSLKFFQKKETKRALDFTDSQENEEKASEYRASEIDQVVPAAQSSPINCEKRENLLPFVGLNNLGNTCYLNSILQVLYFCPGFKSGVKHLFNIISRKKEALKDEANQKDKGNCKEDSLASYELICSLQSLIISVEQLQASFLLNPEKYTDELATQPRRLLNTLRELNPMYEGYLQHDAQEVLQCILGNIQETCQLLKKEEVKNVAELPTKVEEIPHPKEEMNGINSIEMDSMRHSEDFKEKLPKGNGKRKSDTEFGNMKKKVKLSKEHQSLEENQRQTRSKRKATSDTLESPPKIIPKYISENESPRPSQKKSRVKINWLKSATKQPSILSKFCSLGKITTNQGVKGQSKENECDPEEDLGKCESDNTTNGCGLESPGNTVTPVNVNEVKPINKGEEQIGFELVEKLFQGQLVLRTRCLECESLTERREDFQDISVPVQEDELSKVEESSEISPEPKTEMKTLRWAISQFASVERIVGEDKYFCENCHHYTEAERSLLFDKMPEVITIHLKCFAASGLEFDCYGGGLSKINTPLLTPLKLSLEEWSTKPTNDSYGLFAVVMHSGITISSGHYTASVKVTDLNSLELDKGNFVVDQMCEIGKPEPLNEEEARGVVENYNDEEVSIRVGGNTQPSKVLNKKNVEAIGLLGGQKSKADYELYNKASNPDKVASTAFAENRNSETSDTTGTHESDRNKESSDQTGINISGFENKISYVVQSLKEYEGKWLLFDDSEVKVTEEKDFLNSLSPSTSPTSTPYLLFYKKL
# In short: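 USP1/UAF1 complex (1nM) preincubated with compound 15 min at room temperature, then Ub-Rho substrate (150nM final) added. Fluorescence read kinetically at 480/540 nm, 6 reads every 60 seconds. Buffer: 50mM HEPES pH 7.8, 0.5mM EDTA, 0.1 mg/ml BSA, 1mM TCEP, 0.01% Tween-20.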
# [13] = molecular target: Rap guanine nucleotide exchange factor 3 (Homo sapiens) (UniProt O95398); test: Confirmatory qHTS for agonist of cAMP-regulated guanine nucleotide exchange factor 3 (EPAC1) (AID 1645881);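 also: EPAC1 catalysed release of BODIPY-GDP from Rap1B seen as fluorescence loss; nearly all actives have a fitted effect of over 75% in size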
# [14] = molecular target: Rap guanine nucleotide exchange factor 4 (Homo sapiens) (UniProt Q8WZA2); test: Confirmatory qHTS for agonist of cAMP-regulated guanine nucleotide exchange factor 4 (EPAC2) (AID 1645884);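 also: nucleotide exchange releases bodipy-GDP from Rap1 and this lowers its fluorescence; nearly all actives have a fitted effect of over 65% in size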
# Sequence of Rap guanine nucleotide exchange factor 4 (Homo sapiens) (Q8WZA2 whole entry, looked up): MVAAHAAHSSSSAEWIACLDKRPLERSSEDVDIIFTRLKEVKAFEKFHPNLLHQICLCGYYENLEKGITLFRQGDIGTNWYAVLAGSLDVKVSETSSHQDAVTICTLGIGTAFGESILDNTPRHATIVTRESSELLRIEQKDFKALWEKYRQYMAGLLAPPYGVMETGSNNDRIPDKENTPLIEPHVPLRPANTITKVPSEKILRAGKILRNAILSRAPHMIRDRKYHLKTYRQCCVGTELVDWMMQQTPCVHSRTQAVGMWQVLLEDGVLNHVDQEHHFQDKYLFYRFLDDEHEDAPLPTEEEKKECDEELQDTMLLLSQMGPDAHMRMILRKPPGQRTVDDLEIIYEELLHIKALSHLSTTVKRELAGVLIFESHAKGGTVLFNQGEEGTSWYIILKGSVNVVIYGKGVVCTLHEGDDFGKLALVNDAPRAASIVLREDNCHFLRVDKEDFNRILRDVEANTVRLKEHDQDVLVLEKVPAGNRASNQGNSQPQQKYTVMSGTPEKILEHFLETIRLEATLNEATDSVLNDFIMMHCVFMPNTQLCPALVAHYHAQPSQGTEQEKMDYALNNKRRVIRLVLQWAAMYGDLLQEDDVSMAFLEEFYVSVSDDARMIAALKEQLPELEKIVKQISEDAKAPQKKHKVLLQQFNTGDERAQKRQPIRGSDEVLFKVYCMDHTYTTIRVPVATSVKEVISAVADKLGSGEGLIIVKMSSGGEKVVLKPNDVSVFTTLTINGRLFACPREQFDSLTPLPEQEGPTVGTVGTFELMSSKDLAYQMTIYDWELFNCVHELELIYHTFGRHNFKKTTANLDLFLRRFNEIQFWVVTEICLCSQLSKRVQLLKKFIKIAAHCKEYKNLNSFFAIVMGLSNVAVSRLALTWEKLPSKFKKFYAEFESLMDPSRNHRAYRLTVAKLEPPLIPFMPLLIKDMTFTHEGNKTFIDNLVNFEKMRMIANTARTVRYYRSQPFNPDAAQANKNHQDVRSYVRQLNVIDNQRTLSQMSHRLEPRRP
# [15] = molecular target: Rap guanine nucleotide exchange factor 4 (Homo sapiens) (UniProt Q8WZA2); test: Confirmatory qHTS for antagonist of cAMP-regulated guanine nucleotide exchange factor 4 (EPAC2) (AID 1645885); also: nearly all actives have a fitted effect of over 25% in size
smiles,measurement,setting,value
Cc1csc(-c2coc3cc(O[C@@H]4O[C@H](CO)[C@@H](O)[C@@H](O)[C@H]4O)ccc3c2=O)n1,Potency,[1],inactive
CC1=NN(c2ccc([N+](=O)[O-])cc2)C(=O)C1[N+](=O)[O-] (stereo unspecified),Potency,[1],inactive
C[C@@H]1CCC2C(C)(C)C3CC21CC[C@@]3(C)O (stereo partly specified),Potency,[1],inactive
CC(C)C1NC(C(=O)O)Cc2c1[nH]c1ccccc21 (stereo unspecified),Potency,[1],inactive
COc1c2c(cc3c1C(NC(N)=O)[N+](C)(C)CC3)OCO2 (stereo unspecified),Potency,[1],inactive
CC(C)=CCn1cnc2c1c(=O)n(C)c(=O)n2C,Potency,[1],inactive
CC(=O)OC[C@@]12C(=O)[C@@H](O)[C@@H](C)[C@]3(C[C@@H](c4ccoc4)O[C@@H]3OC(C)=O)[C@H]1CCC[C@]21CO1,Potency,[1],inactive
Cc1cn2c(=O)c3ccccc3nc2n2c(=O)c3ccccc3nc12,Potency,[1],inactive
O=C(O)C(O)C(O)(Cc1ccc(O)cc1)C(=O)O (stereo unspecified),Potency,[1],inactive
COc1ccc2cnoc(=O)c2c1OC,Potency,[1],inactive
COc1c2c(cc3c1C(CC(=O)c1c(O)c(OC)c4occc4c1OC)[N+](C)(C)CC3)OCO2 (stereo unspecified),Potency,[1],inactive
CC1(C)Oc2ccc3ccc(=O)oc3c2CC1=O,Potency,[1],inactive
COC(=O)/C(=C1/OC(=O)C(c2ccccc2)=C1O)c1ccccc1,Potency,[1],inactive
COc1cc2c(cc1OC)OC(C)(C)C=C2,Potency,[1],inactive
COc1ccc([C@@H]2[C@@H](O)[C@H](O)[C@@H](C)N2C)cc1OC,Potency,[1],inactive
COc1ccc(-n2c(=O)c(-c3cc(F)cc(F)c3)nc3cnc(N(C)C)nc32)cc1,Potency,[2],> 11.4 µM (inactive)
same,"activity change, negative = inhibition",[3],17.5% (inactive)
same,Potency,[4],> 9.22 µM (inactive)
same,Potency,[5],> 46 µM (inactive)
same,outcome,[6],inactive
same,Potency,[7],inactive
same,"activity change, negative = inhibition",[8]; at 57.5 µM (top of the series),5.64% (inactive)
same,max response,[8]; measured here: cell count channel max response,11.6%
same,max response,[8]; measured here: lipid channel max response,18.1%
same,Potency,[9],inactive
same,Potency,[10],inactive
same,Potency,[11],inactive
same,Potency,[12],inactive
same,Potency,[1],inactive
same,outcome,[13],inactive
same,outcome,[14],inactive
same,Potency,[15],inactive
CC(C)C1=CC2=CC[C@H]3[C@](C)(C(=O)O)CCC[C@]3(C)C2CC1 (stereo partly specified),Potency,[1],inactive
COC(C)C(C(=O)OCC1=CCN2CC[C@H](O)[C@@H]12)C(C)C (stereo partly specified),Potency,[1],inactive
C[C@H]1CC[C@@H]2N(C1)C[C@H]1[C@@H]3C[C@H]4[C@@H](C/C(=N\O)[C@H]5C[C@@H](O)CC[C@@]54C)[C@@H]3CC[C@H]1[C@]2(C)O,Potency,[1],inactive
Cc1nc(-c2coc3c(O)c(O)ccc3c2=O)cs1,Potency,[1],inactive
O=C(O)C1Cc2c([nH]c3ccccc23)C(c2coc3ccccc3c2=O)N1 (stereo unspecified),Potency,[1],inactive
C/C=C(\C)C(=O)O[C@H]1CC(C)=C2C(=O)C=C(C)C2[C@@H]2OC(=O)[C@@](C)(OC(=O)C=C(C)C)C21 (stereo partly specified),Potency,[1],inactive
c1cnc2c(-c3nccc4c3[nH]c3ccccc34)cccc2c1,Potency,[1],inactive
C[C@@H]1Oc2ccccc2C=C1/C=C/C(=O)O,Potency,[1],inactive
COc1c2c(cc3c1C(c1c(O)c4ccccc4oc1=O)N(C)CC3)OCO2 (stereo unspecified),Potency,[1],inactive
